# TRHR agonist-1 – agonists of human TRH receptor; activation, % at 2 µM; hit rate 0.18% among 360,000; TRHR cells, calcium flux fluo-8, FDSS agonist mode; P34981; AID 493084; in the data active = activation above about 30%; also: 0% is about no effect
# Target sequence (P34981 whole entry, looked up): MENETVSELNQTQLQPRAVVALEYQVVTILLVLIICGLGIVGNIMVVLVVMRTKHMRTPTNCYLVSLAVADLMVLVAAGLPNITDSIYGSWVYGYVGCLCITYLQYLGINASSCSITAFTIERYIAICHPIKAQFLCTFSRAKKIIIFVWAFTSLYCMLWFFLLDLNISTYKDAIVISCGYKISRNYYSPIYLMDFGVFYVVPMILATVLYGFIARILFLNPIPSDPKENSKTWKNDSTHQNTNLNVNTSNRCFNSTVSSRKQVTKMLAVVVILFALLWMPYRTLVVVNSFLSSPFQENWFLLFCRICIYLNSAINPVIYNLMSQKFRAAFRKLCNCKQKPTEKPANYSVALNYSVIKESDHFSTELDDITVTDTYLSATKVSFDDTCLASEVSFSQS
#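 Read-out: compound-evoked intracellular calcium rise in TRHR cells, fluo-8 dye, kinetic FDSS fluorescence at 1 s/cycle following a 10-cycle baseline. Cells cultured overnight before dye loading (30 min–1.5 h, RT).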
# IL2 activator – activates IL-2 in a cell-based reporter assay | IL-2 activation reporter assay, cell-based qHTS; stimulated with anti-CD3/CD4/CD28 beads; in transgenic mouse T cells | activation, % (series mostly up to about 46 µM) | hit rate 0.065% among 360,000; in the data active = activation above about 50%; inconclusive = mostly about 30% to 49%; also: 0% is about no effect
#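 Readout: EGFP and DsRed signals by fluorescent plate cytometry. Unstimulated transgenic mouse T cells received compound 60 min before antibody-bead stimulation, then incubated 18 h at 37 degrees C.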
# Epigenetic derep – derepresses silenced GFP reporter in murine cells; AID 1865; Potency, µM (top dose mostly 53.9 µM), inactives show at the top dose GFP activation, usual class: activators; murine LDR cells, GFP reporter derepression, 30 h; hit rate 0.2% among 280,000; also: potency is read from the fitted curve at half-maximal effect; % of control where 0% means no effect; nearly all actives have a fitted effect of over 60% in size
#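 Derepression of a silenced CMV-GFP reporter in murine LDR cells is scored by enumerating GFP-positive cells with a laser-scanning microplate cytometer after 30 hours of treatment at 37 C.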
# MBNL1 CUG block – blocks human MBNL1 binding to CUG repeat RNA. AID 2675. TR-FRET MBNL1-His/biotin-(CUG)12 binding, 665/545 ratio. Q9NR56. hit rate 0.036% among 280,000. Potency, µM (highest dose often 57.5 µM), without a hit: at the top dose activity change, negative = inhibition, most hits filed as inhibitors; active = well fitted inhibition curve with a large enough effect in the signal ratio, with a control signal flat, not every such curve was filed as active; inconclusive = small, poorly fitted or top-dose-only effect, or effect the other way, or a change in a side signal; inactive = no such curve, though single readings can be large or run the other way; the % refers to the signal ratio; also: potency is read from the fitted curve at half-maximal effect; % is scaled to controls: 0 for no effect and ±100 for the full control effect
# Target sequence (Q9NR56 whole entry, looked up): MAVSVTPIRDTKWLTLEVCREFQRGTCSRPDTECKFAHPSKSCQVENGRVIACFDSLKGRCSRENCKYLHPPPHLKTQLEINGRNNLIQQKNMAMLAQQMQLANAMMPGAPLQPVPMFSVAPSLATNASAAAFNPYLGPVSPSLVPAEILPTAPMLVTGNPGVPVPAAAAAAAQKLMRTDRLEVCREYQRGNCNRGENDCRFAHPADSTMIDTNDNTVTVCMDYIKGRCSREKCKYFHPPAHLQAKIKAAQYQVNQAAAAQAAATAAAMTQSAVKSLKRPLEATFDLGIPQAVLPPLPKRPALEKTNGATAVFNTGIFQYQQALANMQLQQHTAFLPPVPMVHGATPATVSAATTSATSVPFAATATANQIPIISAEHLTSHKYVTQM
#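 Compound titration spanned 92 nM–58 uM against the MBNL1-His/biotin-(CUG)12 complex. After 60 min at room temperature with 5 nM streptavidin-XL665 and 0.055 ng/ul terbium anti-His, ratiometric 665/545 nm emission (Ex 340 nm) normalized to controls.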
# CBFb-RUNX1 inh – CBF-beta/RUNX1 interaction disruption; Q01196+Q13951; AlphaScreen CBFb-His/RUNX1-biotin binding, biochemical; Potency, µM (doses to about 59.8 µM), for the others: at the highest dose activity, negative = inhibition, most hits filed as inhibitors; 230,000 tested, under 10 active; AID 1477; also: % of control where 0% means no effect
#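 His-tagged CBF-beta and biotinylated RUNX1 (30 nM each) were premixed 20 min at room temperature, exposed to compound for 15 min, then given nickel-chelate and streptavidin AlphaScreen beads (50 ng each). After 90 min, AlphaScreen signal was read.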
# TRHR enhancer-1 – allosterically enhances the human TRH receptor. P34981. TRHR cells, fluo-8 calcium fluorescence, EC20 TRH enhancement. enhancement, % at 2 µM. hit rate 0.66% among 360,000. AID 493056; in the data active = enhancement above about 30%; also: 0% is about no effect
#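 Enhancer read-out: after compound pinning and an initial kinetic agonist-mode read, an EC20 of TRH (10 nM final) was injected and fluo-8 calcium signal (Ex 480/Em 530) followed at 1 s/cycle for 100 cycles in TRHR-expressing cells.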
# TRHR enhancer-2 – confirmation of human TRH receptor allosteric enhancers; shares compounds with TRHR enhancer-1; TRH receptor cell assay, enhancer confirmation qHTS; activity change, negative = inhibition, % at 46.1 µM; 970 tested, under 10 active; AID 493076;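 also: compound effect scored on response to added TRH at EC20 of 10 nM; 0% is about no effect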
# TRHR agonist-2 – confirmation of human TRH receptor agonists; AID 493078; Potency, µM (doses to about 46.1 µM), without a hit: at the highest dose activation, most hits filed as activators; hit rate 8% among 970; TRHR-expressing cells, agonist activation read-out; shares compounds with TRHR enhancer-1; also: potency is read from the fitted curve at half-maximal effect; 0% is about no effect; nearly all actives have a fitted effect of over 75% in size
# Starred values were filed as active, the others as inactive; u = inconclusive; x = no result given; [ ] = remark or other dose. An excerpt weighted towards active compounds, which were near 0.88% of everything screened. Unless noted, calls follow the shape of the dose curve; as a rule, active = well fitted curve in the direction sought with a large enough effect; inconclusive = small, poorly fitted or top-dose-only effect, or another doubt; inactive = no such curve, though single readings can be large; an effect the other way counts as inactive or inconclusive.
SMILES,TRHR agonist-1,IL2 activator,Epigenetic derep,MBNL1 CUG block,CBFb-RUNX1 inh,TRHR enhancer-1,TRHR enhancer-2,TRHR agonist-2
CCCCN(C)C(=O)c1ccc2c(c1)N(Cc1ccc(F)cc1)C(=O)c1ccccc1S2(=O)=O,0.1,x,-2.5%,x,x,17.6,x,x
NC(N)=Nc1ccc(Cl)cc1,x,x,-1.5%,x,-1.5%[21.7 µM],x,x,x
COC(=O)C1=NN(C(=O)c2ccc(Cl)cc2)C(O)(c2ccccc2)C1 (stereo unspecified),46.5*,3.8,3.1%,-10.2%,-5.1%,-5.8,-6.9,18.4µM*
COc1ccc(CN2CCN(Cc3ccc(CO)o3)CC2CCO)cc1C (stereo unspecified),0.2,0.1,x,-1.6%,x,57.0*,-0.8,1.2%
CCC(=O)N1CCc2cc(S(=O)(=O)N(C)c3cccc(C)c3)ccc21,-0.5,x,-4.5%,x,x,-9.8,x,x
COc1ccc(Cl)cc1C(=O)Nc1ccc2oc(-c3ccc(C(C)(C)C)cc3)nc2c1,-0.9,x,0.0%,x,x,-3.5,x,x
COc1nc(N)nc(CC(=O)C2CC2)n1,0.3,-0.4,-1.1%,13.0%,3.5%,62.0*,-2.4,-0.5%
Cc1c(Cc2ccccc2)c(=O)oc2c(O)c(O)ccc12,0.1,-0.4,8.3%,19.6%,-1.4%,41.3*,-8.3,1.6%
Cc1ccc(CN(C(=O)c2ccccc2Br)C2CCS(=O)(=O)C2)o1 (stereo unspecified),0.1,x,-1.9%,x,x,-1.7,x,x
COc1ccc(NC(=O)c2ccc(-c3nn(C)c(=O)c4ccccc34)cc2)cc1,-1.0,-0.6,2.5%,-14.6%,21.4%,44.2*,5.2,-0.7%
COC(=O)c1ccc(NC(=O)c2ccc3nc(C)sc3c2)cc1,-1.2,-0.8,x,u,x,-2.4,x,x
CC(=O)c1c(C)[nH]c(C(=O)CN2CCN(S(=O)(=O)c3ccccc3[N+](=O)[O-])CC2)c1C,0.3,-0.7,x,x,x,45.3*,-6.2,-0.7%
Cc1ccc(C)c(S(=O)(=O)NCCc2csc(-c3ccc(Cl)cc3)n2)c1,0.6,x,3.4%,x,x,6.2,x,x
O=C1CCCN1CCCNc1ncnc2c1cnn2-c1ccc(Cl)cc1,-0.4,-3.3,2.2%,2.4%,9.8%,54.4*,-8.5,4.6%
CC(=O)N/N=C/c1c(C)[nH]n(-c2ccccc2)c1=O,-0.8,0.9,1.1%,-2.9%,u,44.2*,-4.3,5.0%
O=C1CC(c2ccccc2)Sc2nc3ccccc3n21 (stereo unspecified),-1.1,-4.3,-0.2%,12.8%,17.3%,42.3*,-10.5,0.9%
COc1ccc(NC(=O)c2ccc3ccccc3c2)cc1,-0.9,-2.8,x,-3.6%,x,54.1*,6.3,-0.5%
Cn1c(-c2cccc(F)c2)nc2c1c(=O)[nH]c(=O)n2Cc1ccccc1,-0.4,1.5,x,-4.6%,x,49.0*,-3.4,-0.7%
COC(=O)c1ccccc1NC(=O)CCCn1nc([N+](=O)[O-])c(Br)c1C,28.4,-0.5,0.0%,21.5%,-3.5%,0.1,-7.3,2.2%
Cc1ccc(C(=O)/C=C/c2cn(CC(O)CN3CCOCC3)c3ccccc23)cc1 (stereo unspecified),10.1,-0.3,-3.0%,8.2%,-3.8%,-1.2,x,x
COc1ccc(-c2[nH]ncc2CN2CCCN(c3ccccc3)CC2)c(F)c1,1.0,-3.0,0.0%,-11.2%,-2.9%,-3.5,x,x
O=C(c1ccc(CSc2nc3ccncc3n2Cc2ccccc2F)cc1)N1CCCCC1,0.2,x,1.1%,x,x,57.8*,-9.2,-0.5%
Cc1nc(N2CCOCC2)nc(OC(C)C)c1[N+](=O)[O-],0.2,-2.2,u,x,8.4%,57.6*,1.5,1.6%
Oc1[nH]c2ccc(Br)cc2c1N=NC(=S)N1CCOCC1,-1.8,-4.2,-1.4%,x,x,-4.9,x,x
CC(=O)c1ccc(NC2=NS(=O)(=O)c3ccccc32)cc1,-0.5,x,-3.7%,x,x,0.1,x,x
SMILES,TRHR agonist-1,IL2 activator,Epigenetic derep,MBNL1 CUG block,CBFb-RUNX1 inh,TRHR enhancer-1,TRHR enhancer-2,TRHR agonist-2
CCc1nc(Nc2ccncc2)c2oc3ccccc3c2n1,0.0,-0.7,-2.4%,-0.2%,-9.1%,47.0*,-5.0,-0.5%
COc1ccc(CCNC(=O)CSc2nc(O)c(CCC(C)C)c(=O)[nH]2)cc1OC,0.2,-0.3,-1.2%,-9.8%,3.0%,1.8,x,x
COc1ccc(C2C(C(C)=O)=C(C)N=c3s/c(=C/c4ccc5c(c4)OCO5)c(=O)n32)cc1 (stereo unspecified),38.2*,x,-0.8%,7.3%,-17.3%,-8.1,8.0,u
COc1cccc(N2CCN(C(=O)c3cc4c(=O)n(Cc5ccco5)ccc4nc3C)CC2)c1,-0.6,x,1.5%,x,x,14.7,x,x
COc1cc(/C=C(\C#N)c2[nH]nc(N)c2C#N)cc(OC)c1O,61.6*,4.9,0.8%,u,-2.8%,20.5,8.6,u
CN(C)/C=C/c1onc(-c2c(Cl)cccc2Cl)c1C#N,0.0,-2.8,-1.1%,7.0%,-10.5%,43.6*,3.8,u
Cn1c(=O)c2sccc2n2c(CCCC(=O)NCc3cccnc3)nnc12,0.3,1.5,x,1.1%,x,42.1*,-7.1,-0.6%
COc1ccc(S(=O)(=O)N2CCN(Cc3ccc4c(c3)OCO4)CC2)cc1OC,-0.3,x,-1.8%,x,x,8.3,x,x
COc1cccc(C2c3[nH]c4ccccc4c3CCN2Cc2cnn(C)c2)c1 (stereo unspecified),0.2,-0.2,0.0%,8.1%,1.6%,61.4*,3.0,u
O=C(CCc1nc2ccccc2c(=O)[nH]1)Nc1cc(Cl)ccc1N1CCCC1,-1.2,-2.9,x,x,x,47.1*,-1.7,-0.7%
CCOC(=O)c1[nH]cnc1C(=O)Nc1ccc(C)cc1,-0.3,-0.4,0.0%,11.7%,14.7%,51.0*,-1.9,5.2%
COc1ccc(Cl)cc1S(=O)(=O)NC(C)C(=O)NCCCn1ccnc1 (stereo unspecified),0.7,-0.2,x,x,x,66.9*,-1.8,-0.6%
Cc1ccc(N2C(=O)CS(=O)(=O)C23C(=O)N(Cc2cccc(F)c2)c2ccccc23)cc1Cl (stereo unspecified),1.4,x,0.2%,x,x,7.5,x,x
Cc1[nH]n(-c2cccc3ccccc23)c(=O)c1/C=N/NC(=O)c1cccc([N+](=O)[O-])c1,-0.1,1.2,1.1%,u,x,3.9,x,x
O=C(NCCc1ccc(F)cc1)C(=O)NCC(c1ccc2c(c1)OCO2)N1CCOCC1 (stereo unspecified),0.3,x,0.0%,x,x,18.2,x,x
CCc1ccc(C2c3c(oc4ccc(F)cc4c3=O)C(=O)N2c2nc(C)c(C(=O)OC)s2)cc1 (stereo unspecified),0.9,x,-1.0%,x,x,4.2,x,x
